Screening results (PubChem)
This is a sample that favours compounds with a hit; in the whole collection about 3.4% have one here.
MITF primary = human MITF inhibition, primary screen. O75030. AlphaScreen MITF homodimerization, bead proximity signal. inhibition, % at 2.6 µM. 650,000 compounds, 0.91% hits. AID 1259374; in the data active = inhibition above about 50%
Target sequence (O75030 whole entry, looked up): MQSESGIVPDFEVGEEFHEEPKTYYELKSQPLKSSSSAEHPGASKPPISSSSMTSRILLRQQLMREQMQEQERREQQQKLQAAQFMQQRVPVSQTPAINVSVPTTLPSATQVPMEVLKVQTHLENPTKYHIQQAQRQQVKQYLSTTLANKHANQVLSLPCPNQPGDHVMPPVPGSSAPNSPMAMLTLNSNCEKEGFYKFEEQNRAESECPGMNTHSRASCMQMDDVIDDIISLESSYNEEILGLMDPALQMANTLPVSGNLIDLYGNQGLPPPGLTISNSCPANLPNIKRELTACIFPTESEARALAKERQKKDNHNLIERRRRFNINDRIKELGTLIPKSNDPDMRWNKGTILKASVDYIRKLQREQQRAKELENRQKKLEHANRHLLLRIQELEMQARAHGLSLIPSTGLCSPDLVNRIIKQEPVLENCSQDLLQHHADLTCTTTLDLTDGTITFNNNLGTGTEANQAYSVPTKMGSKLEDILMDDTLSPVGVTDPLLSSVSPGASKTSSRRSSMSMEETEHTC
FBW7 act = human FBW7 E3 ligase activation, primary screen; normalized activity (activation), % at 26.1 µM; 650,000 compounds, 0.13% hits; Q969H0; AlphaScreen FBW7–phospho-cyclin E peptide binding, activator screen; in the data active = normalized activity above about 1.9%;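 note: purified mutant Fbw7 with reduced substrate affinity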
TEAD-YAP inh = TEAD-YAP interaction inhibition | HEK-TIYL cells, TEAD-Gal4/YAP UAS-luciferase luminescence | inhibition, % at 9.12 µM | 640,000 compounds, 1.4% hits | AID 1259422; in the data active = inhibition above about 32%
GPR151 ag = activates the human receptor GPR151; PathHunter beta-arrestin GPR151 cells, luminescence; AID 1508602; activation, % at 11.2 µM; Q8TDV0; 650,000 compounds, 1% hits; in the data active = activation above about 4.9%
MITF confirm = confirmation of human MITF inhibitors; shares compounds with MITF primary; AlphaScreen MITF homodimerization, biotin/His-MITF beads; inhibition, % at 2.6 µM; 4,700 compounds, 16% hits; AID 1259372;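 active = inhibition above a cutoff derived from the DMSO control wells, cut at about 28% in these data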;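 note: inhibitors lower the bead chemiluminescence by keeping MITF from dimerizing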
AlphaScreen DR = optically interferes with AlphaScreen signal in dose response; 480 compounds, 6% hits; AID 1259373; AlphaScreen optical interference counterscreen, cell-free; shares compounds with MITF primary; IC50, µM; call rule not given here
AS interf ctr = counter-screen: compounds optically interfering with AlphaScreen | shares compounds with MITF primary | LysRS AlphaScreen counterscreen, signal interference, triplicate | inhibition, % at 2.6 µM | 4,700 compounds, 7.6% hits | AID 1259376;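 active = inhibition above a cutoff derived from the DMSO control wells, cut at about 30% in these data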
Of the large screens only hits and unclear results are named; the others gave an inactive call (follow-up assays come after a bar, where shown).

Cc1cc(S(=O)(=O)NCc2ccncc2)c(C)cc1Cl	none
Brc1ccc(C2Nc3ccc4ccccc4c3C3C=CCC32)cc1 (configuration not stated)	none
Cc1ccc(N2C(=O)C3ON(c4ccccc4)C(c4ccc([N+](=O)[O-])cc4)C3C2=O)cc1 (configuration not stated)	MITF primary 60.7 | MITF confirm inactive | AS interf ctr inactive
COc1cccc(Nc2nc(N3CCN(c4cccc(Cl)c4)CC3)nc3c2cnn3C)c1	none
O=C(Nc1cccc(F)c1)c1ccc(Cl)c([N+](=O)[O-])c1	none
Cc1cccc(CN2CCN(Cc3ccccc3C(F)(F)F)CC2)c1	MITF primary 75.6 | MITF confirm inactive | AS interf ctr inactive
O=C(c1ccccc1)N1CCN(C2CS(=O)(=O)CC2O)CC1 (configuration not stated)	MITF primary 80.8 | MITF confirm inactive | AS interf ctr inactive
Fc1cccc(F)c1CN1CCOCC1	none
COc1cccc(COCC(O)CN2CC3(C)CC2CC(C)(C)C3)c1 (configuration not stated)	MITF primary 68 | MITF confirm inactive | AS interf ctr inactive
COc1ccc(Br)cc1CN(CCCN(C)C)CCCN(C)C	none
CN(CCc1ccccn1)Cc1c[nH]c2ccccc12	MITF primary 74 | MITF confirm inactive | AS interf ctr inactive
COc1cccc(OC)c1C(=O)N1CCN(Cc2cccc(Br)c2)CC1	MITF primary 64 | MITF confirm inactive | AS interf ctr inactive
COc1cc(CN2CCC(O)CC2)cc(Br)c1O	none
CCCCCCOc1ccccc1/C=C1/N=C(c2ccc(Cl)cc2)OC1=O	none
Cc1ccnc(SCc2cc(=O)c(OC(=O)/C=C/c3ccccc3)co2)n1	none
NC(=O)C1CCN(C(=O)c2cc(-c3ccco3)nc3ccccc23)CC1	MITF primary 97 | MITF confirm 75 | AlphaScreen DR inactive | AS interf ctr inactive
NCc1nc2ccc(Cc3ccc4nc(CN)[nH]c4c3)cc2[nH]1	MITF primary 105 | MITF confirm 84 | AS interf ctr 100
O=C(C1CCC1)N1CCC(Cn2cnc3ccccc32)CC1	MITF primary 52 | MITF confirm inactive | AS interf ctr inactive
CN1CCc2c(sc(NC(=O)CN3C(=O)c4ccccc4C3=O)c2C(N)=O)C1	none
COC(=O)C1=C(C(=O)OC)SC(=C2C(=S)C(C)(C)N(C(=O)c3ccccc3)c3ccc(C)cc32)S1	none
COC(=O)c1ccc(=O)c2nc3/c(=C/O)c(O)cc(=O)c3[nH]c12	MITF primary 76.8 | MITF confirm 85.6 | AS interf ctr inactive
Fc1ccc(CN2CCN(CC3CC=CCC3)CC2)cc1 (configuration not stated)	MITF primary 65.3 | MITF confirm inactive | AS interf ctr inactive
COc1cc(CN2CCN(Cc3ccccc3C)CC2)c([N+](=O)[O-])cc1OC	MITF primary 75 | MITF confirm inactive | AS interf ctr inactive
NC(=O)c1ccc(NC(=O)COC(=O)CCc2ccccc2)cc1	none
CCN1CCN(Cc2coc3ccccc3c2=O)CC1	MITF primary 81.6 | MITF confirm 41.5 | AlphaScreen DR inactive | AS interf ctr inactive
N#Cc1ccccc1S(=O)(=O)N1CCN(CC(O)COc2ccccc2F)CC1 (configuration not stated)	MITF primary 51 | MITF confirm inactive | AS interf ctr inactive
COCCCNCCCOc1ccc(C)cc1[N+](=O)[O-]	MITF primary 64 | MITF confirm inactive | AS interf ctr inactive
O=C1N/C(=C/c2cccn2-c2ccccc2)C(=O)N1Cc1ccccc1F	MITF primary 55.2 | MITF confirm inactive | AS interf ctr inactive
CCCOC(=O)C1=C(C)NC2=C(C(=O)CCC2)C1c1cc(Br)c(O)c(OCC)c1 (configuration not stated)	none
O=C1N(CC2CC2)CCN1c1ccc(C(F)(F)F)cn1	MITF primary 55 | MITF confirm inactive | AS interf ctr inactive
O=C(CSc1cccc[n+]1[O-])NC(=O)C1COc2ccccc2O1 (configuration not stated)	none
CC1CCCCN1c1nc2ccccc2n2cnnc12 (configuration not stated)	none
CCOC(=O)c1c(Cl)nc(Cl)c(Cl)c1SC(=S)N1CC(C)OC(C)C1 (configuration not stated)	none
CCC(C)c1ccc(S(=O)(=O)NCc2ccccc2)cc1 (configuration not stated)	none
CCNc1cc(C)nc(N2CCN(C(=O)c3cccc(OC)c3)CC2)n1	MITF primary 59 | MITF confirm inactive | AS interf ctr inactive
N[C@H]1CCC[C@H](C(=O)Nc2cccc3c(=O)[nH]cnc23)C1	MITF primary 54 | MITF confirm inactive | AS interf ctr inactive
O=C(CCCN1C(=O)/C(=C\c2ccco2)SC1=S)Nc1cccc(O)c1	none
CCOc1cc(CN2CCN(C3CCCC3)CC2)ccc1OC	MITF primary 53 | MITF confirm inactive | AS interf ctr inactive
C=CCc1cc(C)ccc1OCCOCCN1CCN(C)CC1	MITF primary 60 | MITF confirm inactive | AS interf ctr inactive
COc1ccc(C2=N/C(=C/C(C)=C/c3ccccc3)C(=O)O2)cc1Br	none
C[C@@H](O)[C@@H]1NC(=O)[C@H]2CN(C(=O)NC3CCCCC3)CCN2C1=O	MITF primary 80.3 | MITF confirm 73.0 | AlphaScreen DR inactive | AS interf ctr inactive
N#CC(C#N)=Cc1cn(CCC(=O)O)nc1-c1cccc(Br)c1	none
CC(CNc1nc2ccccc2n2nnnc12)c1ccccc1 (configuration not stated)	none
O=C(COc1ccc(Cl)cc1Cl)NCCCCO	none
CCOC(=O)N1CCN(Cc2cccc3ccccc23)CC1	none
Cc1sc(NC(=O)CSc2nnnn2-c2ccccc2)nc1-c1ccccc1	none
COCCSc1nnc(-c2ccncc2)n1C	MITF primary 59 | MITF confirm inactive | AS interf ctr inactive
COc1ccc(CNc2ccc3ncc(-c4ccc(O)c(OC)c4)n3n2)cc1	none
O=C(CSc1nc2ccsc2c(=O)n1NC(=O)c1ccccc1)c1ccc(Cl)c(Cl)c1	none
COc1cccc2cc(-c3csc(Nc4cccc(F)c4)n3)c(=O)oc12	MITF primary 55 | MITF confirm inactive | AS interf ctr inactive
COc1ccc(S(=O)(=O)NCCc2c(C)[nH]c3c(C)cccc23)cc1OC	none
COc1ccc(CNC(=O)c2c(O)c3c([nH]c2=O)CCCC3)cc1	MITF primary 51 | MITF confirm inactive | AS interf ctr inactive
